Our source for the outcome values is PubChem BioAssay AID1159577 (Broad Institute, 2015).

The whole screen tested about 1,300 compounds, of which about 240 (18%) were called active. Another 8% or so got no clear call; they are omitted. The rule behind the calls is not given here. Only a sample is shown. Entries with a potency or affinity are not part of this list.

The nature of this experiment: toxicity to human hepatoma HepG2 cells – cell-based, cherry-picked samples, cytotoxicity control, dose response (AID 1159577). The conditions noted are these: HepG2 cytotoxicity counterscreen, plate reader; series mostly up to 19.5 µM.
On to `CCS(=O)(=O)N1CCC2(CC1)CN(Cc1ccc3c(c1)OCO3)[C@H](CO)c1[nH]c3cc(OC)ccc3c12`, for which the result was inactive.
For `CCC(=O)N1[C@H](CO)[C@@H](c2ccccc2-c2cccc(C)c2)[C@@H]1C#N`, the compound was called inactive.
In the case of `COc1ccccc1CNC(=O)C[C@H]1C[C@@H]2c3cc(NC(=O)Nc4ccc(C(F)(F)F)cc4)ccc3O[C@@H]2[C@@H](CO)O1`, the result was inactive.
For `CO[C@H]1CN(C)C(=O)c2cc(NC(=O)C3CC3)ccc2OC[C@H](C)N(Cc2cccc(F)c2)C[C@H]1C`, the call was inactive.
For the compound `O=C(c1ccccc1)N1CC[C@@H]2[C@@H](CO)Nc3ccc(-c4ccc(F)cc4)cc3[C@@H]21`, the call was inactive.
Turning to `COc1ccc(C#Cc2ccc3c(c2)O[C@@H](CN(C)C(=O)Nc2cccc(OC)c2)[C@@H](C)CN([C@@H](C)CO)S3(=O)=O)cc1`, the result was inactive.
Under `Cc1ccccc1S(=O)(=O)N1[C@H](CO)[C@@H](c2ccc(C#CC3CCCCC3)cc2)[C@@H]1C#N` stands “inactive”; under `COCC(=O)N1CC2(C1)CN(Cc1cc(F)ccc1F)[C@H](CO)c1[nH]c3cc(OC)ccc3c12`, “inactive”; under `CO[C@@H]1CN(C)C(=O)c2ccc(NC(=O)c3nc4ccccc4s3)cc2OC[C@H](C)N(Cc2ccncc2)C[C@@H]1C`, “inactive”.
Consider `CO[C@@H]1CN(C)C(=O)c2cc(NC(=O)c3nc4ccccc4s3)ccc2OC[C@@H](C)N(Cc2ccccc2)C[C@H]1C`, for which the call was inactive.
For the compound `CO[C@@H]1CN(C)C(=O)c2ccc(NC(=O)c3nc4ccccc4s3)cc2OC[C@H](C)N(Cc2cccnc2)C[C@@H]1C`, the compound was called inactive.
For the compound `CO[C@@H]1CN(C)C(=O)c2ccc(NC(=O)c3nc4ccccc4s3)cc2OC[C@@H](C)N(Cc2cccnc2)C[C@H]1C`, the compound was classed as inactive.
As to `CC(=O)N1CC[C@@H]2[C@@H](CO)Nc3ccc(C#Cc4ccccc4F)cc3[C@@H]21`, the compound was classed as inactive.
As to `C/C=C/c1ccc([C@@H]2[C@@H](CO)N(CC3CCCC3)C23CN(S(=O)(=O)CC)C3)cc1`, the compound was called inactive.
For the compound `COc1ccccc1CN1C[C@@H](C)[C@H](OC)CN(C)C(=O)c2ccc(NC(=O)Nc3ccccc3OC)cc2OC[C@H]1C`, the result was inactive.
Take `C[C@@H]1CN([C@H](C)CO)C(=O)c2cccc(NC(=O)CCCCCC(=O)Nc3ccccc3N)c2O[C@@H]1CN(C)S(=O)(=O)c1ccccc1`: the call was inactive.
As for `Cc1ccccc1S(=O)(=O)N1[C@H](C#N)[C@@H](c2ccc(C#CC3CC3)cc2)[C@@H]1CO`, the compound was classed as inactive.
For `C[C@H](CO)N1C[C@H](C)[C@@H](CN(C)C(=O)c2ccc(F)cc2)Oc2ncc(/C=C/c3ccccc3)cc2C1=O`, the outcome was inactive.
Regarding `C[C@@H]1CN([C@@H](C)CO)S(=O)(=O)c2ccc(C#CC3(O)CCCC3)cc2O[C@H]1CN(C)C(=O)c1ccccc1`, the call was inactive.
For the compound `CN1c2ccc(-c3cccc(F)c3)cc2[C@@H]2[C@@H](CCN2C(=O)C2CC2)[C@@H]1CO`, the result was inactive.
For the compound `N#C[C@H]1[C@@H](c2ccccc2-c2ccccc2F)[C@@H](CO)N1C(=O)C1CCOCC1`, the call was inactive.
To `CO[C@@H]1CN(C)C(=O)c2ccc(NC(=O)Nc3ccc(C(F)(F)F)cc3)cc2OC[C@@H](C)NC[C@@H]1C` belongs “inactive”; to `CO[C@H]1CN(C)C(=O)c2ccc(NC(=O)Nc3ccc(C(F)(F)F)cc3)cc2OC[C@H](C)NC[C@H]1C`, “inactive”.
Take `CO[C@H]1CN(C)C(=O)c2ccc(NC(=O)Nc3ccc(C(F)(F)F)cc3)cc2OC[C@@H](C)NC[C@@H]1C`: the compound was called inactive.
In the case of `CO[C@@H]1CN(C)C(=O)c2ccc(NC(=O)Nc3ccc(C(F)(F)F)cc3)cc2OC[C@H](C)NC[C@H]1C`, the call was inactive.
In the case of `Cc1ccc(-c2ccccc2[C@H]2[C@@H](C#N)N(C(=O)NC3CCCC3)[C@H]2CO)cc1`, the compound was called inactive.
As for `COc1ccc(S(=O)(=O)N(C)C[C@@H]2Oc3cc(-c4ccccc4OC)ccc3S(=O)(=O)N([C@H](C)CO)C[C@H]2C)cc1`, the result was inactive.
Take `CCCC(=O)Nc1ccc2c(c1)OC[C@H](C)N(Cc1ccc(-c3ccccn3)cc1)C[C@H](C)[C@H](OC)CN(C)C2=O`: the compound was called inactive.
To `CO[C@@H]1CN(C)C(=O)c2ccc(NC(=O)C3CC3)cc2OC[C@@H](C)N(Cc2cccc(F)c2)C[C@H]1C` belongs “inactive”.
`CCC(=O)Nc1ccc2c(c1)C(=O)N(C)C[C@H](OC)[C@H](C)CN(Cc1cccc(F)c1)[C@@H](C)CO2`: the outcome was inactive.
To `COc1ccc(CN(C)C[C@@H]2OCc3cn(nn3)CCCC(=O)N([C@H](C)CO)C[C@H]2C)cc1` belongs “inactive”; to `COc1ccccc1CN1C[C@@H](C)[C@H](OC)CN(C)C(=O)c2cc(NC(=O)Nc3ccccc3OC)ccc2OC[C@H]1C`, “inactive”.
Take `C[C@@H]1CN([C@H](C)CO)S(=O)(=O)c2ccc(C#Cc3ccccc3F)cc2O[C@H]1CN(C)C(=O)c1ccc2c(c1)OCO2`: the result was inactive.
In the case of `COc1cccc(C(=O)Nc2ccc3c(c2)C(=O)N(C)C[C@@H](OC)[C@H](C)CN(CCc2ccccc2)[C@H](C)CO3)c1`, the outcome was inactive.
On to `C/C=C/c1ccc2c(c1)[C@H]1[C@H](CCN1C(=O)c1ccc(F)cc1)[C@H](CO)N2`, for which the result was inactive.
With `O=C(Nc1ccccc1F)N1C[C@@H]2[C@H](c3ccccc31)[C@H](CO)N2C(=O)C1CCOCC1`, the compound was called inactive.
To `COc1ccc2c3c([nH]c2c1)[C@@H](CO)N(Cc1cc(F)ccc1F)CC31CN(C(=O)C2CCC2)C1` belongs “inactive”; to `CN(C)C(=O)c1ccc(-c2cccc(-c3nc(C(=O)NC4CCCC4)cc4c3[C@H](CCO)N([S@@](=O)C(C)(C)C)C4)c2)cc1`, “inactive”.
To `CO[C@H]1CN(C)C(=O)c2ccc(NC(=O)c3cccc(Oc4ccccc4)c3)cc2OC[C@@H](C)NC[C@H]1C` belongs “inactive”.
In the case of `CO[C@@H]1CN(C)C(=O)c2ccc(NC(=O)Nc3cccc(F)c3)cc2OC[C@H](C)NC[C@H]1C`, the compound was classed as inactive.
Consider `COc1ccc(-c2ccc3c(c2)[C@H]2[C@H](CCN2Cc2ccncc2)[C@@H](CO)N3)cc1`, for which the call was inactive.
Turning to `CN1C(=O)c2cc(NC(=O)c3cccc(F)c3)ccc2OC[C@H]2O[C@H](CC(=O)NCC3CCCCC3)CC[C@H]21`, the compound was called inactive.
To `CC(C)NC(=O)Nc1ccc2c(c1)C(=O)N(C)[C@H]1CC[C@H](CC(=O)Nc3ccccc3)O[C@H]1CO2` belongs “inactive”; to `CC(C)(C)[S@@](=O)N1Cc2cc(C(=O)N[C@@H]3CCN(Cc4ccccc4)C3)nc(-c3cccc(-c4ccncc4)c3)c2[C@H]1CCO`, “inactive”.
On to `N#Cc1ccc(-c2ccc3c(c2)[C@H]2[C@H](CCN2C(=O)C2CCCC2)[C@H](CO)N3)cc1`, for which the compound was classed as inactive.
In the case of `COc1cccc(-c2ccc3c(c2)[C@@H]2[C@@H](CCN2S(=O)(=O)c2cn(C)cn2)[C@@H](CO)N3)c1`, the outcome was inactive.
With `O=C(C[C@H]1CC[C@@H]2[C@H](COC[C@H](O)CN2Cc2cc(F)ccc2F)O1)N[C@@H]1CCN(Cc2ccccc2)C1`, the outcome was inactive.
Under `COc1ccc2c3c([nH]c2c1)[C@@H](CO)N(Cc1nccs1)CC31CCN(Cc2nccs2)CC1` stands “inactive”; under `COc1ccc2c3c([nH]c2c1)[C@H](CO)N(Cc1ccccc1)CC31CCN(CC2CC2)CC1`, “inactive”.
`COc1ccc2c3c([nH]c2c1)[C@H](CO)N(Cc1ccncc1)CC31CN(Cc2ccc(-c3ccccn3)cc2)C1`: the compound was classed as inactive.
With `COc1ccc2c3c([nH]c2c1)[C@H](CO)N(Cc1ccc(F)cc1)CC31CCN(Cc2ccccn2)CC1`, the outcome was inactive.
In the case of `COc1ccc2c3c([nH]c2c1)[C@@H](CO)N(Cc1ccc(Cl)cc1)CC31CCN(Cc2nccs2)CC1`, the call was inactive.
Take `COc1cccc(CN2CC3(CCN(Cc4ccccn4)CC3)c3c([nH]c4cc(OC)ccc34)[C@@H]2CO)c1`: the call was inactive.
Under `C[C@@H]1CN([C@H](C)CO)C(=O)c2cc(NC(=O)CCC(F)(F)F)ccc2O[C@H]1CN(C)C(=O)NC1CCCCC1` stands “inactive”; under `O=C(C1CCCC1)N1CC[C@@H]2[C@H](CO)Nc3ccc(Br)cc3[C@@H]21`, “inactive”.
Turning to `COc1ccc2c3c([nH]c2c1)[C@H](CO)N(Cc1ccccc1Cl)CC31CN(C(C)=O)C1`, the result was inactive.
For `CC(C)(C)[S@@](=O)N1Cc2cc(C(=O)NC3CCC3)nc(-c3cccc(Br)c3)c2[C@H]1CCO`, the compound was classed as inactive.
Take `C[C@@H]1CN([C@@H](C)CO)C(=O)c2cccc(NC(=O)Nc3cccc4ccccc34)c2O[C@H]1CN(C)C(=O)NC1CCCCC1`: the compound was called inactive.
Consider `COc1ccc2c3c([nH]c2c1)[C@H](CO)N(Cc1ccccc1F)CC31CN(C(=O)C2CCC2)C1`, for which the compound was called inactive.
